From PubChem BioAssay (NCI) come the findings set out here.

Molecules are shown by their SMILES. About 83,000 compounds went through this panel and 20% of them were active in at least one assay; those are over-represented in the sample as a whole.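 Interpretation: 100, growth as untreated; towards 0, rising growth inhibition; 0, no net growth; 0 to -100, cell death. Compounds scoring below 10 were considered active.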 A number with no mark means an inactive call. Active and inactive are the calls of the source.

Test systems include NCI-H23 lung; NCI-H226 lung; NCI-H322M lung; HOP-62 NSCLC; NCI-H460 lung; HOP-92 NSCLC; NCI-H522 lung; A549/ATCC NSCLC; 786-0 renal; COLO 205 colon; DU-145 prostate; K-562 leukemia; MALME-3M melanoma; MDA-MB-231 breast; RXF 393 renal; SF-268 CNS; SF-295 CNS; SF-539 CNS; UACC-257 melanoma; M14 melanoma.
Common to all, as to assay: NCI-60 one-dose screen, 48 h (100 = growth as untreated, 0 = no growth, -100 = all killed)
What all share (conditions): 10 µM unless noted

In the case of `COc1cc(-c2nc(N3CCN(C)CC3)c3ccccc3n2)cc(OC)c1OC`, the growth is 74.4% in the test on NCI-H23 lung; 66.2% in the test on NCI-H226 lung; 84.4% in the test with NCI-H322M lung; 47.3% with HOP-62 NSCLC; 84.5% with NCI-H460 lung; 44.3% with HOP-92 NSCLC. Further, the growth with NCI-H522 lung was 8.58% (active); in the test on A549/ATCC NSCLC, 72.5%; in the test with 786-0 renal it was 47.5%; in the test with COLO 205 colon it was 81.5%; with DU-145 prostate, 82.4%; in the test with K-562 leukemia it was 44.8%. Further, the growth is 63.8% in the test on MALME-3M melanoma; 61.2% in the test with MDA-MB-231 breast; 51.4% in the test on RXF 393 renal; 56.8% in the test on SF-268 CNS; 28.6% in the test on SF-295 CNS; 39.3% in the test on SF-539 CNS. Moreover, the values for the growth in the test on UACC-257 melanoma and with M14 melanoma were 58.2% and 42%, respectively.

For `CCC(CO)Nc1nc2ccc(Cl)cc2c2ccccc12` (stereo not given), the growth is 73.9% with NCI-H23 lung; 65.3% in the test on NCI-H226 lung; 47.2% in the test on NCI-H322M lung; 60.3% with HOP-62 NSCLC; 25.1% in the test with NCI-H460 lung; 48.9% with HOP-92 NSCLC. Moreover, the growth in the test on NCI-H522 lung is 58.6%; in the test on A549/ATCC NSCLC, 55.3%; with 786-0 renal it was 41.6%; in the test on COLO 205 colon it was 86.4%; with DU-145 prostate, 84.9%; with K-562 leukemia, 38.2%. The growth in the test with MALME-3M melanoma was 85.8%; in the test on MDA-MB-231 breast, 55.7%; in the test on RXF 393 renal, 4.53% (active); with SF-268 CNS it was 70.7%; in the test with SF-295 CNS, 74.8%; with SF-539 CNS, 55.8%. For the same compound, the growth is 97.5% in the test on UACC-257 melanoma and 84.8% in the test with M14 melanoma.

`Cc1ccc(N(C(=O)CCc2c[nH]c3ccccc23)[C@H](C(=O)Nc2ccc(Cl)cc2)c2cccc([N+](=O)[O-])c2)cc1`: the growth in the test on NCI-H23 lung is 92.8%; in the test on NCI-H226 lung it was 74.9%; in the test with NCI-H322M lung, 79.1%; in the test with HOP-62 NSCLC, 68%; in the test on NCI-H460 lung it was 98.2%; with HOP-92 NSCLC, 75.9%. The growth with NCI-H522 lung was 64.2%; in the test with A549/ATCC NSCLC it was 73.8%; with 786-0 renal it was 90.5%; in the test with COLO 205 colon, 95%; in the test with DU-145 prostate, 81.6%; in the test with K-562 leukemia, 37.8%. Besides, the growth was 99% in the test with MALME-3M melanoma; 75.4% in the test on MDA-MB-231 breast; 95.7% in the test on RXF 393 renal; 70.7% in the test with SF-268 CNS; 105% with SF-295 CNS; 89.7% in the test with SF-539 CNS. Further, the growth in the test with UACC-257 melanoma was 90.1%; with M14 melanoma, 78.4%.

Turning to `COC(=O)c1c2c(c(C)[n+]([O-])c1C)C(=O)C(NCc1ccc(F)c(Cl)c1)=CC2=O`, the growth in the test with NCI-H23 lung is 16.3%; in the test with NCI-H226 lung, 84.3%; in the test on NCI-H322M lung, 3.24% (active); in the test with HOP-62 NSCLC it was 28.3%; with NCI-H460 lung, 7.33% (active); in the test on HOP-92 NSCLC it was 19%. The growth in the test with NCI-H522 lung is -26.6% (active); with A549/ATCC NSCLC, 1.3% (active); in the test with 786-0 renal, -93.5% (active); in the test with COLO 205 colon, -75.5% (active); with DU-145 prostate it was 36.2%; in the test with K-562 leukemia, 5.87% (active). Further, the growth in the test with MALME-3M melanoma was -93.5% (active); in the test with MDA-MB-231 breast, 2.68% (active); in the test with RXF 393 renal, 36.2%; with SF-268 CNS, 9.33% (active); with SF-295 CNS, 39%; in the test with SF-539 CNS, 3.31% (active). Besides, the growth with UACC-257 melanoma is -69.3% (active); in the test on M14 melanoma, -19.6% (active).

`Cc1ccccc1NC(=O)N/C(N)=N/c1nc(-c2cccc([N+](=O)[O-])c2)cs1`: the growth with NCI-H23 lung was 16.8%; in the test on NCI-H226 lung, 58.8%; with NCI-H322M lung it was 90.7%; with HOP-62 NSCLC it was 42.3%; in the test on NCI-H460 lung, 27%; with HOP-92 NSCLC it was 60.2%. For the same compound, the growth in the test on NCI-H522 lung is 18%; in the test on A549/ATCC NSCLC it was 54.2%; in the test with 786-0 renal, 71.6%; in the test on COLO 205 colon, 37.5%; in the test on DU-145 prostate it was 69.3%; with K-562 leukemia, 9.08% (active). Also, the growth in the test on MALME-3M melanoma was 33%; with MDA-MB-231 breast, 50.4%; with RXF 393 renal it was 56.7%; with SF-268 CNS, 64%; with SF-295 CNS, 15.8%; with SF-539 CNS it was 41.1%. For the same compound, the growth with UACC-257 melanoma was 51.5%; in the test on M14 melanoma, 19%.

For the compound `COc1ccc(OC)c2c1[nH]c(=O)c1c3ncccc3cn21`, the growth with NCI-H23 lung was 34.4%; in the test with NCI-H226 lung, 32.2%; with NCI-H322M lung it was 48.5%; in the test on HOP-62 NSCLC, 31.7%; with NCI-H460 lung it was -3.99% (active); in the test on HOP-92 NSCLC, 57.4%. Moreover, the growth was 29.7% with NCI-H522 lung; 13.5% in the test on A549/ATCC NSCLC; 34.7% with 786-0 renal; 22.8% with COLO 205 colon; 26.3% in the test with DU-145 prostate; 32% in the test with K-562 leukemia. The growth with MALME-3M melanoma was 60.2%; in the test on MDA-MB-231 breast, 41.4%; in the test with RXF 393 renal, 12.7%; in the test on SF-268 CNS, 34.2%; in the test with SF-295 CNS, -3.56% (active); in the test with SF-539 CNS, 37.2%. In addition, the growth was 37.4% with UACC-257 melanoma and 39.7% with M14 melanoma.

Turning to `Cc1nn(-c2ccccc2)c(Cl)c1/C=C(/NC(=O)c1ccccc1)c1nc2ccccc2[nH]1`, the growth with NCI-H23 lung is 106%; with NCI-H226 lung, 108%; with NCI-H322M lung, 90.3%; in the test on HOP-62 NSCLC, 99%; in the test on NCI-H460 lung, 109%; in the test on HOP-92 NSCLC, 82.6%. The growth with NCI-H522 lung was 86.6%; in the test with A549/ATCC NSCLC, 90%; with 786-0 renal, 90.2%; with COLO 205 colon it was 83.6%; in the test with DU-145 prostate, 117%; with K-562 leukemia it was 88.4%. Further, the growth is 48.9% in the test on MALME-3M melanoma; 85.5% in the test on MDA-MB-231 breast; 119% with RXF 393 renal; 104% in the test with SF-268 CNS; 92.9% in the test on SF-295 CNS; 110% in the test on SF-539 CNS. For the same compound, the growth is 90.1% in the test on UACC-257 melanoma and 70% in the test on M14 melanoma.
